# Columns and labels:
# Assay in all cases: universal protein binding microarray (PBM); transcription factors of Arabidopsis thaliana; high values mean tight binding
# [1] = target: T1, GST-ANAC092(1-176) (Arabidopsis thaliana, UniProt Q9FKA0 1-176); details: protein: recombinant; tags: GST; chain copies: 2; dsDNA, one strand shown
# T1 sequence: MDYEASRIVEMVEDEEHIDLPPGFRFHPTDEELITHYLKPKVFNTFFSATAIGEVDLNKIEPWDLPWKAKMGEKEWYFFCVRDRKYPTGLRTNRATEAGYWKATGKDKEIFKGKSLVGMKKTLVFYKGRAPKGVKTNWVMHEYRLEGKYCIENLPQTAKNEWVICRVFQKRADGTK
# Outline: (§1)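 GST-tagged proteins (NAC-domain, full-length or DNA-binding-domain) were induced in cells, with zinc acetate supplied for zinc-finger proteins, then purified on glutathione–Sepharose 4B. Each was tested in duplicate at 200 to 500 nM final on custom all-10-mer Agilent 4 × 180K arrays rendered double-stranded by primer extension. The binding value is the normalised enrichment score (E-score) across gapped and ungapped 8-mers.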
# [2] = target: GST-NTL6(1-168) (Arabidopsis thaliana, UniProt Q9SCK6 1-168); details: protein: recombinant; tags: GST; chain copies: 2; dsDNA, one strand shown
# GST-NTL6(1-168), sequence (Q9SCK6 1-168): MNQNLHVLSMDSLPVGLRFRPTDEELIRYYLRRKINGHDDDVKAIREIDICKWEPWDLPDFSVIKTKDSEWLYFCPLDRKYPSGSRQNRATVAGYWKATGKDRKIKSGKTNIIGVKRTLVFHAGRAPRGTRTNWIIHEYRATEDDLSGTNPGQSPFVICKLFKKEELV
# Outline: as §1
# [3] = target: T2, GST-ANAC019 NAC domain (Arabidopsis thaliana, UniProt Q9C932 14-162); details: protein: recombinant; tags: GST; chain copies: 2; dsDNA, one strand shown
# T2 sequence: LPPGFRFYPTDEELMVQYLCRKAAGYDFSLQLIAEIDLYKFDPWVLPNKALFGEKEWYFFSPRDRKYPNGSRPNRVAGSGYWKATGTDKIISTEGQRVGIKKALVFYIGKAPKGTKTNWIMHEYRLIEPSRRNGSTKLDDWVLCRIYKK
# Outline: as §1
# [4] = target: T3, GST-ANAC055(1-171) (Arabidopsis thaliana, UniProt Q9LDY8 1-171); details: protein: recombinant; tags: GST; chain copies: 2; dsDNA, one strand shown
# T3 sequence: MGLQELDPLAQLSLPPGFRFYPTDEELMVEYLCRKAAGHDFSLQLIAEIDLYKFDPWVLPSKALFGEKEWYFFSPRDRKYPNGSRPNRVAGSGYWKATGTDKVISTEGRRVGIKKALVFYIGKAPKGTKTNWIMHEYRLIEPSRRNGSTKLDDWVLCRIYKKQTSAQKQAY
# Outline: as §1
# [5] = target: T4, GST-ATAF1 NAC domain (Arabidopsis thaliana, UniProt Q39013 7-158); details: protein: recombinant; tags: GST; chain copies: 2; dsDNA, one strand shown
# T4 sequence: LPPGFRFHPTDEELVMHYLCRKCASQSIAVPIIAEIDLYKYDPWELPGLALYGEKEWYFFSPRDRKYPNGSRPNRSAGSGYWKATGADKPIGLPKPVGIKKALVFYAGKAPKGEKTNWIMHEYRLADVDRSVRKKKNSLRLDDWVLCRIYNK
# Outline: as §1
# [6] = target: T5, GST-ANAC092(1-285) full length (Arabidopsis thaliana, UniProt Q9FKA0 1-285); details: protein: recombinant; tags: GST; chain copies: 2; dsDNA, one strand shown
# T5 sequence: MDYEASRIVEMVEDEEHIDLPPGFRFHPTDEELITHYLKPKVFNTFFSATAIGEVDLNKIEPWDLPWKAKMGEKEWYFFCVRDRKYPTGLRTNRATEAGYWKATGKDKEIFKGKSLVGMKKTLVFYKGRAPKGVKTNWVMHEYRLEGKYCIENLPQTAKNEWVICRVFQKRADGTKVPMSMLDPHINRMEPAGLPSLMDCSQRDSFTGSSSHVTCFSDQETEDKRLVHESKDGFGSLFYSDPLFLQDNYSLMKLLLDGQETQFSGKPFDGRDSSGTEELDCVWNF
# Outline: as §1
# [7] = target: T6, GST-NAP(1-166) (Arabidopsis thaliana, UniProt O49255 1-166); details: protein: recombinant; tags: GST; chain copies: 2; dsDNA, one strand shown
# T6 sequence: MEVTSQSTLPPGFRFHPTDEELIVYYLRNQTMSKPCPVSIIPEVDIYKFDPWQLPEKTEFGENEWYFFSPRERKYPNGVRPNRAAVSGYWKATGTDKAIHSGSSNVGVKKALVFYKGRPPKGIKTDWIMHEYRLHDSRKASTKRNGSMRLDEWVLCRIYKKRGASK
# Outline: as §1
# [8] = target: T7, GST-NST2(1-184) (Arabidopsis thaliana, UniProt Q9M274 1-184); details: protein: recombinant; tags: GST; chain copies: 2; dsDNA, one strand shown
# T7 sequence: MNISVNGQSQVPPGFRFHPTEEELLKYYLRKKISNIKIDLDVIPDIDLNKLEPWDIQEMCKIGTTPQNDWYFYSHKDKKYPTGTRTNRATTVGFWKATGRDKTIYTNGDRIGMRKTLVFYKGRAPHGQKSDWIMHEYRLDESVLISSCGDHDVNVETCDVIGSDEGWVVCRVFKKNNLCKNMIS
# Outline: as §1
# [9] = target: T8, GST-SND1(1-203) (Arabidopsis thaliana, UniProt Q9LPI7 1-203); details: protein: recombinant; tags: GST; chain copies: 2; dsDNA, one strand shown
# T8 sequence: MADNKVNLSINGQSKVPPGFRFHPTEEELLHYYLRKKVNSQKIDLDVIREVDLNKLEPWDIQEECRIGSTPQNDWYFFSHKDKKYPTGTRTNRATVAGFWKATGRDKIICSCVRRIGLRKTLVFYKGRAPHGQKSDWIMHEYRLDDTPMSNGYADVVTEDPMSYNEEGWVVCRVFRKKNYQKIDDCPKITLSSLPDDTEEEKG
# Outline: as §1
# [10] = target: T9, GST-VND3 NAC domain (Arabidopsis thaliana, UniProt Q9FH59 12-162); details: protein: recombinant; tags: GST; chain copies: 2; dsDNA, one strand shown
# T9 sequence: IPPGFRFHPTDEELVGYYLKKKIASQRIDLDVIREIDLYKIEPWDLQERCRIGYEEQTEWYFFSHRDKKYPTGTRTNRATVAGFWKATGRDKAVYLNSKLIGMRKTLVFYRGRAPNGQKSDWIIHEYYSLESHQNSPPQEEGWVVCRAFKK
# Outline: as §1
# [11] = target: T10, GST-VND7 NAC domain (Arabidopsis thaliana, UniProt Q9C8W9 9-158); details: protein: recombinant; tags: GST; chain copies: 2; dsDNA, one strand shown
# T10 sequence: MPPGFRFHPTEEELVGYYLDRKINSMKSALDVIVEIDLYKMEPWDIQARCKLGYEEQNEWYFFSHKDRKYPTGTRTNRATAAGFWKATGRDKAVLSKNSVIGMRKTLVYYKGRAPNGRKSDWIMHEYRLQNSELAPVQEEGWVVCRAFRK
# Outline: as §1
# [12] = target: T11, GST-NTL8 NAC domain (Arabidopsis thaliana, UniProt Q9XIN7 14-156); details: protein: recombinant; tags: GST; chain copies: 2; dsDNA, one strand shown
# T11 sequence: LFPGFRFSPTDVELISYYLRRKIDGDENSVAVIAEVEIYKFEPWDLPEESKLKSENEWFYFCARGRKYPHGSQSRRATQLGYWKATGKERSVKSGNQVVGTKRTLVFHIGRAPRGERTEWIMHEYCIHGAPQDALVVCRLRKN
# Outline: as §1
# [13] = target: GST-WRKY1(266-371) (Arabidopsis thaliana, UniProt Q9SI37 266-371); details: protein: recombinant; tags: GST; dsDNA, one strand shown
# GST-WRKY1(266-371), sequence (Q9SI37 266-371): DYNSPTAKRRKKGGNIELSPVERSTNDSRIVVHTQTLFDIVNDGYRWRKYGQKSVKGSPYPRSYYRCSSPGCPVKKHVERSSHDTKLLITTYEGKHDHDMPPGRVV
# Outline: as §1
sequence,measurement,setting,value
ACACGCTA,binding signal,[1],0.484 E-score
same,binding signal,[2],0.0935 E-score
same,binding signal,[3],0.16 E-score
same,binding signal,[4],0.193 E-score
same,binding signal,[5],0.116 E-score
same,binding signal,[6],0.49 E-score
same,binding signal,[7],0.194 E-score
same,binding signal,[8],0.4 E-score
same,binding signal,[9],0.438 E-score
same,binding signal,[10],0.079 E-score
same,binding signal,[11],0.104 E-score
CAACACGC,binding signal,[1],0.418 E-score
same,binding signal,[3],0.304 E-score
same,binding signal,[4],0.227 E-score
same,binding signal,[5],0.172 E-score
same,binding signal,[6],0.436 E-score
same,binding signal,[7],0.252 E-score
same,binding signal,[8],0.229 E-score
same,binding signal,[12],0.0505 E-score
same,binding signal,[9],0.259 E-score
same,binding signal,[10],0.162 E-score
same,binding signal,[11],0.218 E-score
same,binding signal,[13],0.125 E-score
TAAGTCAA,binding signal,[2],0.268 E-score
same,binding signal,[4],0.121 E-score
same,binding signal,[5],0.208 E-score
same,binding signal,[6],0.158 E-score
same,binding signal,[8],0.172 E-score
same,binding signal,[9],0.175 E-score
same,binding signal,[10],0.0988 E-score
same,binding signal,[11],0.145 E-score
same,binding signal,[13],0.483 E-score
TAGAGTAA,binding signal,[1],0.177 E-score
same,binding signal,[4],0.0921 E-score
same,binding signal,[5],0.0567 E-score
same,binding signal,[6],0.263 E-score
same,binding signal,[8],0.216 E-score
same,binding signal,[12],0.065 E-score
same,binding signal,[9],0.401 E-score
same,binding signal,[10],0.117 E-score
same,binding signal,[11],0.128 E-score
same,binding signal,[13],0.0876 E-score
AATACGCA,binding signal,[1],0.411 E-score
same,binding signal,[2],0.109 E-score
same,binding signal,[3],0.196 E-score
same,binding signal,[4],0.293 E-score
same,binding signal,[5],0.142 E-score
same,binding signal,[6],0.431 E-score
same,binding signal,[7],0.221 E-score
same,binding signal,[8],0.206 E-score
same,binding signal,[9],0.356 E-score
same,binding signal,[10],0.314 E-score
same,binding signal,[11],0.259 E-score
ATGTCAAC,binding signal,[2],0.0563 E-score
same,binding signal,[4],0.133 E-score
same,binding signal,[5],0.127 E-score
same,binding signal,[7],0.106 E-score
same,binding signal,[8],0.0828 E-score
same,binding signal,[9],0.0631 E-score
same,binding signal,[10],0.089 E-score
same,binding signal,[11],0.124 E-score
same,binding signal,[13],0.443 E-score
ATAGCGTG,binding signal,[1],0.464 E-score
same,binding signal,[2],0.0569 E-score
same,binding signal,[3],0.174 E-score
same,binding signal,[4],0.167 E-score
same,binding signal,[5],0.128 E-score
same,binding signal,[6],0.47 E-score
same,binding signal,[7],0.105 E-score
same,binding signal,[8],0.332 E-score
same,binding signal,[9],0.418 E-score
same,binding signal,[10],0.218 E-score
same,binding signal,[11],0.15 E-score
ACGTCTCC,binding signal,[1],0.21 E-score
same,binding signal,[3],0.411 E-score
same,binding signal,[4],0.353 E-score
same,binding signal,[5],0.368 E-score
same,binding signal,[6],0.33 E-score
same,binding signal,[7],0.273 E-score
same,binding signal,[8],0.167 E-score
same,binding signal,[12],0.052 E-score
same,binding signal,[9],0.182 E-score
same,binding signal,[10],0.34 E-score
same,binding signal,[11],0.322 E-score
same,binding signal,[13],0.0802 E-score
CGTCAACG,binding signal,[1],0.117 E-score
same,binding signal,[3],0.109 E-score
same,binding signal,[5],0.0746 E-score
same,binding signal,[6],0.159 E-score
same,binding signal,[7],0.108 E-score
same,binding signal,[9],0.0973 E-score
same,binding signal,[10],0.0692 E-score
same,binding signal,[11],0.0989 E-score
same,binding signal,[13],0.47 E-score
CACGTCAA,binding signal,[1],0.444 E-score
same,binding signal,[3],0.38 E-score
same,binding signal,[4],0.324 E-score
same,binding signal,[5],0.248 E-score
same,binding signal,[6],0.448 E-score
same,binding signal,[7],0.299 E-score
same,binding signal,[8],0.252 E-score
same,binding signal,[9],0.313 E-score
same,binding signal,[10],0.332 E-score
same,binding signal,[11],0.278 E-score
same,binding signal,[13],0.403 E-score
GTTGACTA,binding signal,[2],0.072 E-score
same,binding signal,[3],0.079 E-score
same,binding signal,[4],0.0652 E-score
same,binding signal,[5],0.103 E-score
same,binding signal,[6],0.133 E-score
same,binding signal,[9],0.062 E-score
same,binding signal,[10],0.158 E-score
same,binding signal,[11],0.0849 E-score
same,binding signal,[13],0.49 E-score
GACTTTTA,binding signal,[3],0.0971 E-score
same,binding signal,[4],0.051 E-score
same,binding signal,[5],0.17 E-score
same,binding signal,[6],0.141 E-score
same,binding signal,[9],0.0841 E-score
same,binding signal,[10],0.0985 E-score
same,binding signal,[11],0.149 E-score
same,binding signal,[13],0.414 E-score
AAGCGTAA,binding signal,[1],0.214 E-score
same,binding signal,[2],0.0576 E-score
same,binding signal,[3],0.168 E-score
same,binding signal,[4],0.0793 E-score
same,binding signal,[5],0.175 E-score
same,binding signal,[6],0.3 E-score
same,binding signal,[7],0.119 E-score
same,binding signal,[8],0.212 E-score
same,binding signal,[9],0.426 E-score
same,binding signal,[10],0.13 E-score
same,binding signal,[11],0.115 E-score
AGTCAAAA,binding signal,[1],0.157 E-score
same,binding signal,[3],0.0721 E-score
same,binding signal,[5],0.234 E-score
same,binding signal,[6],0.0672 E-score
same,binding signal,[9],0.111 E-score
same,binding signal,[10],0.104 E-score
same,binding signal,[11],0.0632 E-score
same,binding signal,[13],0.47 E-score
AGTTTGAC,binding signal,[2],0.0778 E-score
same,binding signal,[3],0.068 E-score
same,binding signal,[4],0.118 E-score
same,binding signal,[5],0.122 E-score
same,binding signal,[9],0.069 E-score
same,binding signal,[10],0.0521 E-score
same,binding signal,[11],0.095 E-score
same,binding signal,[13],0.48 E-score
AAACGTGT,binding signal,[1],0.424 E-score
same,binding signal,[2],0.0946 E-score
same,binding signal,[3],0.269 E-score
same,binding signal,[4],0.33 E-score
same,binding signal,[5],0.339 E-score
same,binding signal,[6],0.435 E-score
same,binding signal,[7],0.249 E-score
same,binding signal,[8],0.275 E-score
same,binding signal,[9],0.214 E-score
same,binding signal,[10],0.328 E-score
same,binding signal,[11],0.306 E-score

# — publication PMC4081100, “A DNA-binding-site landscape and regulatory network analysis for NAC transcription factors in Arabidopsis thaliana”
